Source: PubChem (National Center for Advancing Translational Sciences (NCATS))
gsp antagonist: qHTS for Antagonists of gsp, the Etiologic Mutation Responsible for Fibrous Dysplasia/McCune-Albright Syndrome: qHTS. gsp-mutant cells, cAMP HTRF, 30 min. Potency, µM (top dose mostly 76.9 µM), for the others: at the top dose activity change, negative = inhibition, usual class: inhibitors. 340,000 compounds, 0.4% hits; calls by dose curve; cell line not stated here;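 further: intracellular cAMP measured with PDE inhibitor Ro 20-1724 present during compound exposure; potency means the concentration at half of the fitted maximal effect; on the % scale 0 is the no-effect control and ±100 the full control effect; nearly all actives have a fitted effect of over 65% in size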
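Cells in G418 medium, seeded 16-24 h, 37C; buffer exchange to DPBS + 1 mM CaCl2, 0.5 mM MgCl2, 0.05% BSA; cpds in DMSO + […] (300 uM stock), 30 min 37C; HTRF cAMP detection.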
RXFP1 antagonist: qHTS Assay for Antagonists of the Relaxin Receptor RXFP1 | 350,000 compounds, 0.59% hits | activity change, negative = inhibition, % at 57.5 µM | HEK293-RXFP1, relaxin-stimulated cAMP HTRF, 30 min; hits give low values | AID 1259400, 2018;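 active means activity change of -60% or lower, but not beyond a set lower limit; inconclusive means change between -60% and -40%, or beyond the set limit; inactive means change above -40%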; further: on the % scale 0 is the no-effect control and ±100 the full control effect
Target sequence (Q9HBX9 whole entry, looked up): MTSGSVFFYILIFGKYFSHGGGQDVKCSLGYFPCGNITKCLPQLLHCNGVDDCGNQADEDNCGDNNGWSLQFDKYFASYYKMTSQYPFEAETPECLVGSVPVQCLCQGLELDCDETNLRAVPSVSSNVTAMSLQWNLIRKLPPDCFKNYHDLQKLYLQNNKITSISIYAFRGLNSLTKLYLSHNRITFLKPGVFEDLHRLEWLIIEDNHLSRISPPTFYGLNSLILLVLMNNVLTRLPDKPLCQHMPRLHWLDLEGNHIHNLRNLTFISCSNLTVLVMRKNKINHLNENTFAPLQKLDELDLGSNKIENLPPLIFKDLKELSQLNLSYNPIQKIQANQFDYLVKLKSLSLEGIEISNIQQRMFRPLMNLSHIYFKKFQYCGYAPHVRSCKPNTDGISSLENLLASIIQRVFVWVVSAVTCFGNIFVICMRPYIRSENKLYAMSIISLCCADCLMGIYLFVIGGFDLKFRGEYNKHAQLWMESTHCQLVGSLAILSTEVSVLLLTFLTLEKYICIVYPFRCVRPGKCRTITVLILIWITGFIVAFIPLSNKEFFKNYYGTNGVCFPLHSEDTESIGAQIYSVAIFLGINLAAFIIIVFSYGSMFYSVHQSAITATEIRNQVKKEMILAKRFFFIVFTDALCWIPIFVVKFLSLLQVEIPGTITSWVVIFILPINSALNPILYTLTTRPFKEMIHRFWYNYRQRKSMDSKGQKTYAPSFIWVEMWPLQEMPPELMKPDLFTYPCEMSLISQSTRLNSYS
Giardia kill: Small Molecules that selectively kill Giardia lamblia: qHTS; Giardia lamblia trophozoite viability; 340,000 compounds, 0.15% hits; AID 540267, 2011; activity change, % at 7.66 µM, hits read low; in the data active means activity change below about -80%; inconclusive means between about -30% and that limit;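 further: parasites exposed to compound for two days anaerobically before the ATP read; on the % scale 0 is the no-effect control and ±100 the full control effect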
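Trophozoite viability was measured as ATP-dependent luminescence, read 15-30 min after reagent addition. Before that, parasites at 100 cells/well were exposed to compounds for 48 h, anaerobically, at 37 deg C.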
RXFP1 ag: qHTS Assay for Agonists of the Relaxin Receptor RXFP1; Relaxin receptor 1 (Homo sapiens), Q9HBX9; Potency, µM (series often up to 57.5 µM), for inactives: at the top dose activation, most hits filed as activators; 370,000 compounds, 0.3% hits; HEK293T-RXFP1 cAMP TR-FRET, 30 min; response scale: percent of porcine relaxin response, buffer zero; active means well fitted activation curve with a large enough effect; inconclusive means small, poorly fitted or top-dose-only effect; further: potency means the concentration at half of the fitted maximal effect; on the % scale 0 is the no-effect control and ±100 the full control effect; nearly all actives have a fitted effect of over 60% in size
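Agonist response is measured as cAMP accumulation in an RXFP1-transfected HEK293T line under PDE4 inhibition. Values are scaled between buffer-only and 29 nM porcine relaxin, and EC50s come from standard Hill equation fits.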
FBPA coupling cs: qHTS Assay for Inhibitors of Fructose-1,6-bisphosphate Aldolase from Giardia Lamblia: Coupling assay counterscreen. coupling enzyme system counterscreen, AmpLite Red fluorescence. activity change, negative = inhibition, % at 58.2 µM, hits read low. 290,000 compounds, 0.67% hits. AID 2472, 2010; in the data active means activity change below about -30%; further: on the % scale 0 is the no-effect control and ±100 the full control effect
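Counterscreen of the coupled detection system alone, without aldolase: glyceraldehyde-3-phosphate coupling enzymes plus AmpLite Red readout. Compounds at 57.5 uM final, 10 min RT preincubation, 20 min RT reaction, fluorescence 525/598 nm.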
gsp agonist: qHTS for Agonist of gsp, the Etiologic Mutation Responsible for Fibrous Dysplasia/McCune-Albright Syndrome: qHTS; 340,000 compounds, 0.13% hits; Potency, µM (top dose mostly 76.9 µM), without a hit: at the top dose activation (cAMP increase), hits mostly activators; gsp mutant cells, cAMP HTRF, 30 min; active means well fitted activation curve with a large enough effect; inconclusive means small, poorly fitted or top-dose-only effect, or another doubt; inactive means no such curve, though single readings can be large or run the other way; cell line not stated here;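 further: phosphodiesterase inhibitor Ro 20-1724 added with compounds to block cAMP breakdown; potency means the concentration at half of the fitted maximal effect; nearly all actives have a fitted effect of over 60% in size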
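Cells in DMEM/10% FBS with G418 were pretreated with compounds in DMSO plus […] (300 uM stock) for 30 min at 37C. cAMP was measured by HTRF (cAMP-d2 plus anti-cAMP antibody-K) after 30 min at room temperature.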
Numbers without * were called inactive; u = inconclusive; x = no result given; [ ] = remark or other dose. The list is not random: actives were taken first. Their share in the collection is about 1.6%.

SMILES	gsp antagonist	RXFP1 antagonist	Giardia kill	RXFP1 ag	FBPA coupling cs	gsp agonist
O=C(O)c1ccc2c(ccc3nn(-c4ccc(/C=C/c5ccc(-n6nc7ccc8cc(C(=O)O)ccc8c7n6)cc5[S+](=O)([O-])[O-])c([S+](=O)([O-])[O-])c4)nc32)c1	x	x	3.3	x	x	x
O=C(NCCN1CCCCC1)Nc1cccc(Cl)c1Cl	9.2%	-77.5*	22.4	3.1%	2.3	-2.1%
Cc1noc(C)c1CSc1nc2ccccc2nc1NS(=O)(=O)c1ccc(Cl)cc1	31.6µM*	-1.7	-17.8	0.4%	16.0	18.9%
Cc1ccc(Nc2ccc(N3CCN(C(=O)c4cccc([N+](=O)[O-])c4)CC3)nn2)cc1	x	-8.9	x	-1.7%	x	x
O=C(COC(=O)c1ccc(O)cc1)NCCc1c[nH]c2ccccc12	-9.9%	5.9	11.7	1.0%	x	-6.0%
CN(C)/C=C/c1onc(-c2ccccc2Cl)c1C#N	11.2µM*	-27.6	-26.7	-1.3%	0.8	-1.5%[15.4 µM]
CNc1ccccc(C(=O)/C=C/c2ccccc2OC)c1=O	-10.2%	-8.9	-1.5	-0.4%	-30.5*	-47.3%
Cc1ccc(NC(=O)CCS(=O)(=O)c2cc(Br)cc3c2N(C(=O)C2CC2)CC3)cc1	x	-3.0	x	0.9%	x	x
CCOc1cc(/C=N/NC(=O)c2ccccn2)ccc1OC(=O)c1ccc(F)cc1	-7.8%	-93.3*	14.9	2.5%	x	-55.0%
COc1nc(-c2ccccc2)c2cc(Br)ccc2n1	2.6%	-11.6	8.4	x	x	12.6µM*
COc1cc2c(cc1NC(=O)CSc1nccn1C)oc1ccccc12	28.2µM*	5.6	-12.4	0.7%	-7.2	1.8%
COc1ccc2c3n([n+]([O-])c2c1)CCN=C3c1cc(Cl)c(N)c(Cl)c1	3.6%	x	-92.7*	1.1%	x	x
COc1ccc(-n2nc(C(=O)NCC(=O)NCCCN3CCOCC3)c3ccccc3c2=O)cc1OC	32.6%	11.5	14.0	14.1µM*	1.0	52.2%[15.4 µM]
O=C(CS(=O)(=O)c1ccccc1)c1cc2ccccc2oc1=O	-11.5%	-28.8	-9.9	0.5%	-4.3	-48.6%
CCOc1ccc(NC(=O)NCCc2c(C)nn(C)c2C)cc1	x	x	x	-1.3%	x	x
O=c1cc(-c2ccc(O)cc2)oc2c1ccc1ccccc12	-5.2%	5.3	-9.7	2.4%	x	22.2%
COc1ccc2nc(Nc3nc(C)c(C(C)=O)s3)sc2c1	-26.4%	-70.0*	0.7	5.9%	2.0	8.7%
Cc1ccc2[nH]cc(CCNC(=O)c3ccco3)c2c1	-9.8%	8.2	12.6	-2.3%	-1.3	4.2%
Oc1cccc(/C=N/N(Cc2ccccc2)c2ccccc2)c1	-73.4%	-32.5	9.3	-1.5%	-4.2	-3.1%[15.4 µM]
COc1ccc(OCc2cc(C(=O)N(C)C3CCOC3)no2)c(Cl)c1 (stereo not given)	-3.5%	7.0	27.8	0.2%	x	-19.9%
CCOC(=O)C1CCN(C(=O)c2cc3c(ccc4ccccc43)o2)CC1	5.6%	1.0	11.5	7.1%	x	1.6%[15.4 µM]
CSc1nc(N)nc(SCC(=O)Nc2cccc(F)c2)c1C#N	28.2µM*	-5.9	6.9	16.1%	-1.7	-1.5%
Cc1ccc2nc(-c3cccc(SC4CCCCC4)c3)c(NCc3ccccc3)n2c1	u	x	-0.6	x	x	12.6%
Cc1cc(C)n(C(=O)CNC(=O)c2ccc(C(C)(C)C)cc2)n1	1.5%	-115.8*	8.4	-3.3%	2.2	8.4%
Cc1ccc(CCn2c3c(c4cc(Cl)ccc42)CN(C)CC3)cn1	x	-16.0	x	x	x	x
SMILES	gsp antagonist	RXFP1 antagonist	Giardia kill	RXFP1 ag	FBPA coupling cs	gsp agonist
COc1c(C)c2c(c(O)c1C/C=C(\C)CCC(=O)OCCN1CCOCC1)C(=O)OC2	x	-4.8	x	x	x	x
COc1ccc(-n2nc([N+](=O)[O-])c(=NCCc3cccc(C)c3)n2O)cc1	-13.1%	4.9	-85.5*	-0.6%	-0.9	5.2%[15.4 µM]
CN1OC[C@@H]2CN(Cc3ccc(Cl)cc3)[C@H](c3cccc(Br)c3)C[C@@H]21	-11.5%	x	5.9	x	x	x
COc1ccc(C(=O)NCCCN2CCN(CCCNC(=O)c3ccc(OC)c(OC)c3)CC2)cc1OC	5.9%	-74.5*	-1.1	0.2%	x	8.2%[15.4 µM]
C[C@@H](CN1CC(=O)NC(=O)C1)N1CC(=O)NC(=O)C1	x	-15.1	x	x	x	x
COc1c(C)cccc1C(=O)Nc1cccc2ccc(C)nc12	x	x	x	-0.2%	x	x
O=C1c2[nH]nc(-c3ccccc3O)c2C(c2cccc(OCc3ccccc3)c2)N1CCCO (stereo not given)	x	-64.1*	x	1.8%	x	x
Cc1cccc(-n2nc([N+](=O)[O-])c(=NC3CCN(Cc4ccccc4)CC3)n2O)c1	15.0%	0.6	-84.4*	4.6%	-1.2	9.3%
COc1cccc(-c2nnc3n2N=C(c2ccccc2OC)CS3)c1	x	x	x	x	-3.7	x
CCc1ccc(NC(=O)N2CC(C)Oc3ccc(C)cc32)cc1 (stereo not given)	x	-62.3*	x	0.1%	x	x
Oc1ccc(NCc2ccccc2OCc2ccc(Cl)cc2)cc1	x	-29.2	x	-2.7%	x	x
O=C(O)c1ccc(NC2=C(Cl)C(=O)c3ccccc3C2=O)cc1	28.2µM*	-8.6	-6.0	1.2%	19.0	u
Cc1ccc(CNC(=O)c2ccc([N+](=O)[O-])o2)cc1	12.4%	4.8	-86.5*	-1.5%	-1.4	-0.8%
COCCN1C=C2C(=O)C(C)(OC(=O)CCC(=O)OC)C(=O)C(Br)=C2C=C1c1ccc(OC)cc1 (stereo not given)	-14.7%	x	-6.7	x	-30.1*	x
CCCOc1cccc(C2c3c(-c4ccccc4O)n[nH]c3C(=O)N2Cc2ccco2)c1 (stereo not given)	x	-80.1*	x	0.2%	x	x
CCOc1cc(/C=N/Nc2cccc(C(=O)O)c2)ccc1OC(=O)c1ccccc1	-10.0%	-75.0*	-2.2	0.8%	4.9	3.2%
CCCC[C@@H]1CCCO[C@@](C(=O)NCC2CC2)(C(F)(F)F)C1	x	x	-22.3	x	3.5	x
Cc1c(/C=N/Nc2ccc(F)cc2)c(O)n(C)c(=O)c1C#N	-8.3%	-1.1	-2.7	15.8%	-23.5	20.8%
O=C(CCN1CCOCC1)c1ccc(N2CCCCC2)cc1	10.9%	x	-26.8	-0.3%	x	u
Cc1ccccc1OCCCCn1c(CCNC(=O)C(C)(C)C)nc2ccccc21	x	-62.8*	x	-1.0%	x	x
